Experimental data taken from PubChem BioAssay AID652106 (National Center for Advancing Translational Sciences (NCATS), 2013).
The campaign covered roughly 370,000 compounds. About 500 (0.14%) were called active. About 2% were inconclusive and are not listed. The sample holds actives, similar compounds and a random draw of the others, so the mix is not that of the screen. A number with no mark means an inactive call. Calls follow the shape of the dose curve; as a rule, active = well fitted activation curve with a large enough effect; inconclusive = small, poorly fitted or top-dose-only effect; inactive = no such curve, though single readings can be large or run the other way.

assay: qHTS of alpha-syn Inhibitors; details: Yeast expressing alpha-synuclein, BacTiter-Glo, 24 h; Potency: growth rescue; series mostly up to 46.1 µM; growth rescue (activation): at the top concentration; also: nearly all actives have a fitted effect of over 65% in size; as to growth rescue (activation): % of control where 0% means no effect
Method in brief: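 Galactose-induced alpha-syn yeast (OD600=0.02, raffinose-pregrown) + pinned cpd, 24 hr, 30 deg C; growth by BacTiter-Glo luminescence. Growth restoration scores as activation.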
Potency is read from the fitted curve at half-maximal effect.

SMILES | growth rescue (activation) [%] | Potency
CN(C)Cc1cn(-c2ccccc2)nc1-c1ccccc1 | 2 | –
C=C1C=C(C(F)F)n2ncc(C(=O)NCCc3ccccc3OC)c2N1 | 1.42 | –
COc1ccc(C2Nc3ccc(NC(=O)COC(C)=O)cc3C(=O)N2Cc2ccccc2)cc1COc1ccc(NC(C)=O)cc1 (stereo not given) | 9.72 | –
COc1cc2nc(N3CCCN(C)CC3)nc(NC(C)C)c2cc1OC | -1.61 | –
CCCCC(CCCC)c1ccc(C=Nc2ccc(/C=C/c3ccnc4ccccc34)cc2)cc1 | 6.84 | –
Cc1nn(-c2ccc(F)cc2)c(-n2cccc2)c1C(=O)N1CCN(c2ccccc2)CC1 | 8.12 | –
Cc1ccccc1NC(=O)Cn1c(=O)n(Cc2ccco2)c(=O)c2ccc(C(=O)NC3CCCC3)cc21 | -1.91 | –
O=C(Oc1ccc([N+](=O)[O-])cc1)c1ccc2ccccc2n1 | -0.0122 | –
COc1ccc(/C=C/c2ccccn2)cc1OC | 2.19 | –
CN(Cc1ccccc1)c1ccc(/C=C/c2ccnc3ccccc23)cc1 | -32.3 | –
COc1cc2nc(Cl)nc(NC3CC3)c2cc1OC | -3.26 | –
CCCCOc1ccc(C(=O)NO)cc1 | 3.36 | –
O=C1COc2ccc(-c3csc(-c4ccc(Cl)cc4)n3)cc2N1 | 1.55 | –
COC(=O)C1=C(C(=O)OC)[C@@H]2N(Cc3ccccc3)c3ccccc3[C@@]23C[C@@H](C(=O)OC)N(S(=O)(=O)c2ccc(C(F)(F)F)cc2)C3=N1 | 1.17 | –
CC1=C(C(=O)Nc2ccccc2Cl)C(c2cccs2)n2ncnc2N1 (stereo not given) | -2.14 | –
Cc1c(CCO)sc[n+]1CC(=O)c1ccc2ccccc2c1 | -0.239 | –
O=C(Nc1ccc([N+](=O)[O-])cc1)c1cnn2c1NC(=C1CC1)C=C2C(F)F | -0.794 | –
Cc1ccc(-n2c(SCC(=O)c3ccccc3)nc3c([nH]c4ccccc43)c2=O)cc1 | 0.37 | –
Oc1ccc(Br)cc1C1C=C(c2ccc3c(c2)OCO3)NC(c2ccc(Cl)cc2)N1 (stereo not given) | -74.5 | –
OCc1cnc(SCc2ccc(F)cc2)n1Cc1ccc(F)cc1 | 0.908 | –

SMILES | growth rescue (activation) [%] | Potency
C/C=C/NNC(=O)Cc1ccc(OC)cc1 | 0.567 | –
OCC(O)C(O)C(O)C(O)C=Nc1ccc(/C=C/c2ccnc3ccccc23)cc1 (stereo not given) | -3.78 | –
COc1ccc(-c2[nH]ncc2CN(C)Cc2c(C)n[nH]c2C)c(OC)c1 | 2.52 | –
O=C(Nc1ccc(Cl)cc1)c1cnn2c1NC(=C1CC1)C=C2C(F)F | 2.5 | –
CC(C)(C)C1CCC(NC(=O)c2cnn3c2NC(=C2CC2)C=C3C(F)F)CC1 (stereo not given) | -57.4 | –
CCc1ccccc1NC(=O)c1cnn(-c2ccc(F)cc2)c1C1CCNCC1 | 0.136 | –
Nc1ccc(Oc2ccc(Cl)cc2)cc1 | – | 17.8 µM (active)
CN(C)C1=C2C=CC=CC2/C(=C2/C=Cc3ccccc32)C=C1 (stereo not given) | -15.3 | –
CCCCCCCNc1ccc(/C=C/c2ccnc3ccccc23)cc1 | -63.8 | –
COc1ccc(OC)c(NC(=O)COC(=O)Cc2ccsc2)c1 | 8.95 | –
N#Cc1ccc[n+](CC(=O)c2ccc(O)c(O)c2)c1 | -5.45 | –
CCN1CCN(c2nc(Nc3cc(OC)ccc3OC)nc(Nc3cc(OC)ccc3OC)n2)CC1 | 2.29 | –
CC(=O)/C(C)=N/O | -8.5 | –
c1ccc(Cn2nnc3c(N4CCCCC4)ncnc32)cc1 | -1.05 | –
CN(C)c1ccnc2sc(C(=O)c3ccccc3)c(N)c12 | – | 25.1 µM (active)
CCCCCCC1(C)NC(c2ccc3c(c2)OCO3)=CC(c2ccccc2O)N1 (stereo not given) | 5.74 | –
CCC1(C)CC(=O)NC1=O (stereo not given) | -0.966 | –
CCOc1ccccc1CNC(=O)Nc1cn(CC(C)C)c(=O)c2ccccc12 | 7.95 | –
Oc1ccc(Cl)cc1C1C=C(c2ccc3c(c2)OCO3)NC(c2c(F)cccc2Cl)N1 (stereo not given) | -5.55 | –
COc1ccc(-c2c(-c3ccc(OC)cc3O)nc(C)nc2C(F)(F)F)cc1 | -5.24 | –

SMILES | growth rescue (activation) [%] | Potency
Cc1nn(C)c(Oc2ccc(Cl)cc2)c1C=O | -0.273 | –
COc1ccc(CNc2nc(-c3ccc(Cl)cc3)nn2S(=O)(=O)c2ccc(C)cc2)cc1 | 4.81 | –
C[C@@H]1C(c2ccc(F)cc2)=NN(c2ccc(Br)cc2)[C@H]1C(=O)N1CCOC1=O | – | 22.4 µM (active)
Cc1cccc(-c2nnc(SC(C)C(=O)Nc3ccccc3)n2C)c1 (stereo not given) | 2.27 | –
Oc1ccc(N=Nc2nccs2)c(O)c1 | – | 2.24 µM (active)
COc1ccc(CCn2c3c(c(=O)[nH]c2=S)CN(C(C)C)CN3)cc1OC | -0.0407 | –
Cc1ccc(C)c2sc(NC(=O)c3ccc(S(=O)(=O)N4CCCC4)cc3)nc12 | 1.28 | –
CCc1ccc(NC(=O)CN2CCSc3ccc(S(=O)(=O)N4CCCC4)cc32)cc1 | -0.525 | –
Nc1ncnc2c1c(I)cn2[C@@H]1C[C@H](N)[C@@H](O)[C@H]1O | 1.75 | –
O=[N+]([O-])c1cc2ccccc2nc1-c1ccccc1 | 6.61 | –
Cc1ccc(-c2nnc3ccc(SCC(N)=O)nn23)cc1 | -0.723 | –
O=C(c1ccc2c(=O)n(Cc3ccco3)c(=S)[nH]c2c1)N1CCCC1 | 29.5 | –
CCOC(=O)c1ccc(NC2=CC(c3ccc(OCC)cc3)N(c3ccc(C(=O)OCC)cc3)C2=O)cc1 (stereo not given) | 5.01 | –
Nc1ccc2nn(-c3ccc(Cl)cc3)nc2c1 | -1.77 | –
Cc1cccc(-n2ccnc2SCC(=O)Nc2cc(C(F)(F)F)ccc2Cl)c1 | 0.0737 | –
CNCCCOc1cc2nc(N3CCCN(C)CC3)nc(NC3CCN(C)CC3)c2cc1OC | 9.23 | –
CCOC(=O)c1c(NC(=O)c2ccc(S(=O)(=O)N3CCCC(C)C3)cc2)sc2c1CCN(C(C)C)C2 (stereo not given) | 11.7 | –
CCCCNC(=O)Cn1c(SCc2cccc(Cl)c2)nc2ccncc21 | -2.77 | –
O=C(CC(=O)c1cccnc1)c1ccccc1 | – | 15.8 µM (active)
COc1ccc(N2C(=O)CS(=O)(=O)C23C(=O)N(Cc2ccc(C)cc2)c2ccccc23)cc1Cl (stereo not given) | 4.45 | –
